Bioassay records deposited in PubChem BioAssay by National Center for Advancing Translational Sciences (NCATS).
Rows were chosen to be rich in hits. Some 4.6% of all compounds tested hit in one or more screens of this group.
D1 ag: Allosteric Agonists of the Human D1 Dopamine Receptor: qHTS. activation, % at 2 µM. hit rate 1% among 360,000. HEK293 T-REx D1 cells, calcium flux, agonist mode. AID 504660, 2011; further: 0% is about no effect
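Inducible HEK293 T-REx D1 cells, force-coupled to calcium signalling, were plated at 4000 cells/well with tetracycline and held overnight at 30 C. After no-wash calcium dye loading, compound-evoked calcium rise over 180 s flagged agonists.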
TRHR enhancer: qHTS for Small Molecule Agonists and Allosteric Enhancers of Human TRH Receptor: Primary Screen for Enhancers. TRHR cells, fluo-8 calcium fluorescence, EC20 TRH enhancement. enhancement, % at 2 µM. hit rate 0.66% among 360,000. AID 493056, 2011; in the data active means enhancement above about 30%; further: 0% is about no effect
Target sequence (P34981 whole entry, looked up): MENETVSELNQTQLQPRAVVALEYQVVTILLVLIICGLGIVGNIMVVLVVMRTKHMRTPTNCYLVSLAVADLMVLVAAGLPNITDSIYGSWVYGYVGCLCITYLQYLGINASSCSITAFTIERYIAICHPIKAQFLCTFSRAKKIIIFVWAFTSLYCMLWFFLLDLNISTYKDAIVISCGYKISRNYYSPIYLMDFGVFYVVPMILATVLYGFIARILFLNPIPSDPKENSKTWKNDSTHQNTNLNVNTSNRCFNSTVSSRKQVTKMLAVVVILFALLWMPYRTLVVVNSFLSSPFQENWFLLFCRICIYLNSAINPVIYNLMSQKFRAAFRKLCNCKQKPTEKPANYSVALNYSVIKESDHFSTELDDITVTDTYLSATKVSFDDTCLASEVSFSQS
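TRHR-expressing cells loaded with fluo-8 calcium dye were read kinetically (ex 480/em 530) during compound addition, then stimulated with an EC20 of TRH (10 nM final). Enhancement of the Gq-mediated intracellular calcium response was scored.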
TRHR ag: qHTS for Small Molecule Agonists and Allosteric Enhancers of Human TRH Receptor: Primary Screen for Agonists | TRHR cells, calcium flux fluo-8, FDSS agonist mode | hit rate 0.18% among 360,000 | Thyrotropin-releasing hormone receptor (Homo sapiens), P34981 | AID 493084, 2011 | activation, % at 2 µM; further: 0% is about no effect
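Agonist-mode FDSS calcium read (Ex 480/Em 530, 1 s cycles) in 1536-well TRHR cells with fluo-8 dye, after 10-cycle baseline and 23 nL compound addition; TRH at EC20 (10 nM final) added afterwards for the enhancer phase.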
D1 potentiator: Potentiators of Human D1 Dopamine Receptor: qHTS; D(1A) dopamine receptor (Homo sapiens), P21728; HEK293 TREx D1 cells, calcium flux, dopamine EC20 potentiation; potentiation, % at 10 µM; hit rate 0.036% among 360,000; in the data active means potentiation above about 30%; further: 0% is about no effect
D1 antag: Antagonist of Human D 1 Dopamine Receptor: qHTS; D(1A) dopamine receptor (Homo sapiens), P21728; HEK293 TREx D1 cells, calcium flux, dopamine EC80; hits give low values; activity change, negative = inhibition, % at 10 µM; hit rate 3.2% among 360,000; in the data active means activity change below about -30%; further: on the % scale 0 is the no-effect control and ±100 the full control effect
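Tetracycline-induced HEK293 Trex D1 cells, force-coupled to calcium, dye-loaded; compounds added and read 180 s, then EC80 dopamine added and calcium flux tracked kinetically another 180 s.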
* = called active by the depositor; / = no result given. Unless noted, no stated cut-off is given here; in the data, active means activation above about 30%; inactive means the rest.

SMILES | D1 ag | TRHR enhancer | TRHR ag | D1 potentiator | D1 antag
COc1ccccc1NC(=S)NNC(=O)c1nn(C)c(C)c1Cl | 1 | -20 | 0 | -6 | -49*
O=C(CN1c2ccccc2Sc2ccccc21)NNC(=O)Nc1ccc(Cl)c(Cl)c1 | 2 | -2 | 0 | -11 | -3
CC(C)(C)C(=O)N1CCN(c2ccc(NC(=O)c3ccc4c(c3)OCCO4)cc2)CC1 | 5 | -4 | 1 | -4 | -30*
Cc1cc(NC(=O)CN2C(=O)NC(C)(c3ccc(OC(F)F)cc3)C2=O)no1 (stereo unspecified) | 33* | 1 | 4 | -6 | 4
O=C(Nc1ccc(N2CCN(c3ccc(F)cc3)CC2)c(C(=O)O)c1)c1cccs1 | 3 | 1 | 0 | 6 | 17
CCN1CCN(Cc2nc3cc(NC(=O)c4cc(OC)c(OC)c(OC)c4)ccc3n2CC)CC1 | 1 | -4 | 1 | 0 | -7
COc1cccc(-c2nn(-c3ccccc3)cc2/C=C\C(=O)c2cccs2)c1 | 33* | 2 | 0 | 1 | -13
CCCCOC(=O)c1ccc(NC(=O)COC(=O)C2CSC3(C)CCC(=O)N23)cc1 (stereo unspecified) | 22 | -4 | 2 | -7 | -46*
CCCCc1nn2c(=O)cc(COC(=O)c3cccc(Cl)c3)nc2s1 | 7 | -9 | 0 | -4 | -6
COc1cc(Cl)c(C)cc1NC(=O)c1cc2c(s1)-c1c(C)cccc1OC2 | -1 | -17 | 0 | -4 | 8
CC1CCN(S(=O)(=O)c2ccc3c(ccn3CC(=O)NCc3ccccc3F)c2)CC1 | 9 | 1 | 1 | -1 | -10
CCn1nc(NC(=O)COC)c2cc3cccc(C)c3nc21 | 3 | 1 | -1 | -4 | -81*
Cc1cc(NC(=O)CSc2nc(-c3ccc(Cl)cc3)cs2)no1 | 2 | -1 | 0 | -3 | -46*
Cc1ccc(S(=O)(=O)NCc2ccc(C(=O)NCCCN3CCC(Cc4ccccc4)CC3)cc2)cc1 | 30 | 5 | 0 | -15 | -83*
CCCCC(C(=O)O)C(C)CC(=O)Nc1ccn(-c2ccccc2)n1 (stereo unspecified) | 2 | 12 | 0 | -4 | -59*
Cc1c(C(=O)NCc2ccc(N(C)C)cc2)oc2c1-c1nn(Cc3cccc(Cl)c3)cc1CC2 | 0 | -6 | 0 | -3 | 1
COCCN1CCN(Cc2cn(C)nc2-c2cccc(Cl)c2)CC1 | 0 | -2 | 0 | -5 | 5
Cc1ccc(CNC(=O)C2CCC(=O)N(CCc3cccc(F)c3)C2)cc1 (stereo unspecified) | 2 | -3 | -1 | -11 | -43*
CC(C)(C)c1ccc(Nc2nc(C#N)nc(NC3CCCC3)n2)cc1 | 6 | 5 | 1 | 4 | -1
Cc1ccc(S(=O)(=O)c2cnc(SC(C)C(=O)Nc3ccccc3)[nH]c2=O)cc1 (stereo unspecified) | -1 | 2 | 0 | -4 | -8
Cc1cc(F)ccc1NC(=O)CCCN(C)S(=O)(=O)c1ccc(F)cc1 | 4 | -6 | -1 | -5 | -6
CCCNC(=S)NC1CC2CCCC(C1)N2Cc1ccc(F)cc1 (stereo unspecified) | 7 | 2 | 1 | -3 | -7
Cc1ccc(CNC(=O)c2ccc3c(c2)nc2n3CCCC2)cc1 | 0 | 4 | 0 | -1 | 1
Cc1cc(NC(=O)CSc2nnc(-c3ccccc3Cl)o2)no1 | 1 | 34* | 0 | -8 | -6
O=C(NCC(c1ccco1)N1CCCCC1)c1ccc(OCc2ccccc2)cc1 (stereo unspecified) | 4 | 3 | -1 | -5 | -27
CCc1ccccc1NC(=O)Cn1ccn(-c2cc(C)cc(C)c2)c(=O)c1=O | 7 | 13 | 0 | -3 | -2
CCOC(=O)c1ccccc1NC(=O)c1c(-c2ccccc2)noc1C | 32* | 7 | 1 | -6 | -10
COC(=O)c1cc(Br)c(=O)n(CC(C)C)c1 | 1 | 31* | -1 | 3 | -1
C[C@@H](NC(=O)c1[nH]cnc1C(=O)Nc1ccccc1)c1ccccc1 | -2 | 36* | 1 | 2 | /
CCC(=O)Nc1cccc(NC(=S)NC(=O)c2ccccc2C)c1 | 8 | 23 | 0 | -3 | -15
